Source: the supplement of paper PMC10849652
About 8,800 targets were measured; listed, in parts, are those with a hit and a random draw of the rest. About 0.5% of all pairs of compound and target were hits. Unmarked numbers belong to inactive results.

These targets were tested with C1=CC=C(C=C1)[C@H](COC2=CC3=C(C=C2)NC(=O)N3)NC(=O)C4=CC=CN(C4=O)CC5=CC(=C(C=C5)F)F (assay: log2 fold change, soluble protein after heating vs DMSO (PISA); higher = thermal stabilisation; K562 lysate, 10 uM; active = over 0.2 and 3.5 SD of the protein, either way, in both replicates (recomputed)).
Procedure, shortened: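 Pellets of K562 cells were dounce-homogenised in PBS pH 7.4 with 1 mM MgCl2, and the crude extract was held at 1 mg/mL protein for a 30 min treatment with 10 μM compound. Aliquots were heated for 3 min over 48°C-58°C and pooled before NP-40 was added to 0.5% at 4°C. The supernatant from 21,000xg for 90 min was quantified by TMTpro 16plex LC-MS/MS with channel sums equalised. Values are reported from duplicates as log-two fold change in thermal stability relative to solvent controls.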

Sequence of UniProt P33981 (P33981 whole entry, looked up): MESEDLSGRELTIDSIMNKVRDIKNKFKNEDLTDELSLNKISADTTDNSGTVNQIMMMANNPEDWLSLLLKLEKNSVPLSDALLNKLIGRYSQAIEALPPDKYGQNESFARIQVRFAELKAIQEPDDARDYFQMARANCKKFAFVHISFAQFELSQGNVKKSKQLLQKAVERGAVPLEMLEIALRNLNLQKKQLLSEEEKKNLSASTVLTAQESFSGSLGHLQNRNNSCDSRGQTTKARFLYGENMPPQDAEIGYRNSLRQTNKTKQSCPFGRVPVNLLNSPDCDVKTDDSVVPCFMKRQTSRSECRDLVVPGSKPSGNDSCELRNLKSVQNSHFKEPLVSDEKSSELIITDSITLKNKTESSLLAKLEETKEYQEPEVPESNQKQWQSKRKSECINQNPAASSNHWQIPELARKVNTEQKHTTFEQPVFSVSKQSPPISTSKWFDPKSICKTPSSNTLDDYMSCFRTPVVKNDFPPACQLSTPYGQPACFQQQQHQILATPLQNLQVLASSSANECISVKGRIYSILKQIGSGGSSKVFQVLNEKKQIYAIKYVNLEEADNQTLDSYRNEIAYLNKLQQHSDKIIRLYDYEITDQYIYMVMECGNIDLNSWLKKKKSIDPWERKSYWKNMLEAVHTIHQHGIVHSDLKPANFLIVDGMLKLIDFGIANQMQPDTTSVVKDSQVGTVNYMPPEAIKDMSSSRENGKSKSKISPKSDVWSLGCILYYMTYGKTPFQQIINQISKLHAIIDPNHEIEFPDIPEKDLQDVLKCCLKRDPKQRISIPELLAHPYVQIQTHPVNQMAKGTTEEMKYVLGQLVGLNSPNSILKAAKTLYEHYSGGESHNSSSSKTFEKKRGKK
Sequence of UniProt Q9BUF5 (Q9BUF5 whole entry, looked up): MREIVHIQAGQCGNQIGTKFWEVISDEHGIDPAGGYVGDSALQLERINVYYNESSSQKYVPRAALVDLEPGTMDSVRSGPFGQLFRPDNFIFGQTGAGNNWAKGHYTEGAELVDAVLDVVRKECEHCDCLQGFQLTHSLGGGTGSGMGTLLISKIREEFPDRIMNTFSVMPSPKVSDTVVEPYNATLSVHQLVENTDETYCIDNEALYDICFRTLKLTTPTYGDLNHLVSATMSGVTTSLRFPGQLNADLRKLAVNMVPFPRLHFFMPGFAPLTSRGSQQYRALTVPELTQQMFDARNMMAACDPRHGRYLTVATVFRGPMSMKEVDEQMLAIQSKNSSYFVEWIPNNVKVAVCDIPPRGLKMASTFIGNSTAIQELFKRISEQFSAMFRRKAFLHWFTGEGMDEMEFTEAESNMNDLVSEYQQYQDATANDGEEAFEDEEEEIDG
Sequence of UniProt Q9H5L6 (Q9H5L6 whole entry, looked up): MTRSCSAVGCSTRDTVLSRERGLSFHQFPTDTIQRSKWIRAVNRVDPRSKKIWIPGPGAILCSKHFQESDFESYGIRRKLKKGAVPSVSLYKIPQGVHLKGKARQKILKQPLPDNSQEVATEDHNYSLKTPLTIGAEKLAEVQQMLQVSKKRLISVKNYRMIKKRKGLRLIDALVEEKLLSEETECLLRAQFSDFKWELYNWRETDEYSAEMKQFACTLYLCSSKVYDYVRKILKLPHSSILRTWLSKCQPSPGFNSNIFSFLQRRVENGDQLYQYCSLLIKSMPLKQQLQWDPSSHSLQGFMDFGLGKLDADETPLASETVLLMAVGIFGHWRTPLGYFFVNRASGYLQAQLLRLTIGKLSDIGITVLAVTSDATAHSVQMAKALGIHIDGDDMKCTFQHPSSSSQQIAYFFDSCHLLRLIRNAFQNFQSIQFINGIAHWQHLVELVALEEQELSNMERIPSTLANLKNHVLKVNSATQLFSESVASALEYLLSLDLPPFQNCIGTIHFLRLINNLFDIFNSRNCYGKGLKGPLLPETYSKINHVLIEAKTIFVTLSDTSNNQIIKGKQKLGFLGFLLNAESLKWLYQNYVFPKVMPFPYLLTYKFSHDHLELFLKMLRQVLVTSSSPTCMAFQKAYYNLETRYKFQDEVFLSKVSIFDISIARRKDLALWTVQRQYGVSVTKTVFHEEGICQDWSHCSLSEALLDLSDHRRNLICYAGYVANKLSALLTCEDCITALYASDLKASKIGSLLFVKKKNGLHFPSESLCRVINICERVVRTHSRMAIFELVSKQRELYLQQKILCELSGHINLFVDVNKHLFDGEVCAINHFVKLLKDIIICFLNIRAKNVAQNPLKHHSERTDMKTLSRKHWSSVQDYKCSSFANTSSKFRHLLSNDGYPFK
Sequence of UniProt O43399 (O43399 whole entry, looked up): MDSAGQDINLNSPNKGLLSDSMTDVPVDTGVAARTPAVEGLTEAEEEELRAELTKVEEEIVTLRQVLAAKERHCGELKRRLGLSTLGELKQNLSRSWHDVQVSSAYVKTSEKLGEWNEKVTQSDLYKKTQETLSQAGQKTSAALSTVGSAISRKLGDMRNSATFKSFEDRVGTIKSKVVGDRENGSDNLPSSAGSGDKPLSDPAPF
Sequence of UniProt Q96DX7 (Q96DX7 whole entry, looked up): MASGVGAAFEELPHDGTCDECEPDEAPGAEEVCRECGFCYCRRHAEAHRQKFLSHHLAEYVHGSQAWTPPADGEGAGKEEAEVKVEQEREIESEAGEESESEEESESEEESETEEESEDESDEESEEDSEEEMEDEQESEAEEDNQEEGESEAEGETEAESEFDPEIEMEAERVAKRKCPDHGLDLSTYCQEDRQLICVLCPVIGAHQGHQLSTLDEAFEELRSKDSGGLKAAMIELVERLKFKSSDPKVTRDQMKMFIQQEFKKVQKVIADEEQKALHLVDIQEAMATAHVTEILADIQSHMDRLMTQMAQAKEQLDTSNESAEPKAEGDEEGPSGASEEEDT
Sequence of UniProt Q96Q05 (Q96Q05 whole entry, looked up): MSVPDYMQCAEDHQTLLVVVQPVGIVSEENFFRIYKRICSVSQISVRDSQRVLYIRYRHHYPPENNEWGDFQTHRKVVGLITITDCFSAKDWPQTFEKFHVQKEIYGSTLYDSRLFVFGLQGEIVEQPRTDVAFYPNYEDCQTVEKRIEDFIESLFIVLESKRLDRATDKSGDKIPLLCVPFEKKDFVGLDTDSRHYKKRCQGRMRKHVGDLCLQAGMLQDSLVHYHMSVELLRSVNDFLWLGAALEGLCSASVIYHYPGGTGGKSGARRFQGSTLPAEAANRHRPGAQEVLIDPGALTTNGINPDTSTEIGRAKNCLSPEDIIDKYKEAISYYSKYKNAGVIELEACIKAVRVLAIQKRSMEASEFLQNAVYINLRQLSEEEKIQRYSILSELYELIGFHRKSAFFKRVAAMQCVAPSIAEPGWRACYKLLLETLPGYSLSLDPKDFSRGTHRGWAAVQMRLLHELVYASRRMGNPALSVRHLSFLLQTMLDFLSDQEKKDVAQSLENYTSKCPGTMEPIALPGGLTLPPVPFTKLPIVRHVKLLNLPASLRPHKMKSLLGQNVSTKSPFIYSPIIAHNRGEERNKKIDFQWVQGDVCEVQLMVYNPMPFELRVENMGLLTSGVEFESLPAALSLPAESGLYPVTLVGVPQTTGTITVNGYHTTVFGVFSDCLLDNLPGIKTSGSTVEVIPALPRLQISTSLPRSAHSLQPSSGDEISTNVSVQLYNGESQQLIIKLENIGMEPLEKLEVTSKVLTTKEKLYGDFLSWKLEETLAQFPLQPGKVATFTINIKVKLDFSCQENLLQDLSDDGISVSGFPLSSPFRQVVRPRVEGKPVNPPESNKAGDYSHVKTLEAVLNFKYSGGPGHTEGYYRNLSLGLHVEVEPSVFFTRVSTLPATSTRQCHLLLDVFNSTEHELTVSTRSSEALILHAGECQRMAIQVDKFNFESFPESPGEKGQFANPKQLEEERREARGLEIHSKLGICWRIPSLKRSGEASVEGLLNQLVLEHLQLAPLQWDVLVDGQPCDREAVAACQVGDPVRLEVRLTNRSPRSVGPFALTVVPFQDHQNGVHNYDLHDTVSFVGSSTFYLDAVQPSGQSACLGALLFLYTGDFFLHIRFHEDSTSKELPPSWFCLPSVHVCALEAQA
Sequence of UniProt P0DPH7 (P0DPH7 whole entry, looked up): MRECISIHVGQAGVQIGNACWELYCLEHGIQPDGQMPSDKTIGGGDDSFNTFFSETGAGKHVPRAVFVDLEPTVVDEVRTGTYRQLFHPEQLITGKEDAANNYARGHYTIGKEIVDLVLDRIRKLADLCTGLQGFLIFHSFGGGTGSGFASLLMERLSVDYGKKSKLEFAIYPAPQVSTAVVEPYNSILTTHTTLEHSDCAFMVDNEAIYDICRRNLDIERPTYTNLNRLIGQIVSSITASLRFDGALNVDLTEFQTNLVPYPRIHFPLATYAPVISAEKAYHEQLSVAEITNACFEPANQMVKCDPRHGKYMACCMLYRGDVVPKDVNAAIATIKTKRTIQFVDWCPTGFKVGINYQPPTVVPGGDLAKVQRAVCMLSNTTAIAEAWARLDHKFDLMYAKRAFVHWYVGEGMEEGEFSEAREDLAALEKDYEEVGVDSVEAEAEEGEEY
Sequence of UniProt Q5JUR7 (Q5JUR7 whole entry, looked up): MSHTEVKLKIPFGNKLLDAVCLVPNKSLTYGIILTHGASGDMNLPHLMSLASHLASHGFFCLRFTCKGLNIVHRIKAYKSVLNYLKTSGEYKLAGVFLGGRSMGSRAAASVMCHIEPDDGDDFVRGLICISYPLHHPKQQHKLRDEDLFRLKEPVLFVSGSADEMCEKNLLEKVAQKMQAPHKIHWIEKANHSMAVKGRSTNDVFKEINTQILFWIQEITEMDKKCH
Sequence of UniProt Q9BZL1 (Q9BZL1 whole entry, looked up): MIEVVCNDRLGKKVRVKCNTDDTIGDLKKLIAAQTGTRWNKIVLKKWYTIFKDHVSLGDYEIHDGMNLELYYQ
Sequence of UniProt Q6IPR3 (Q6IPR3 whole entry, looked up): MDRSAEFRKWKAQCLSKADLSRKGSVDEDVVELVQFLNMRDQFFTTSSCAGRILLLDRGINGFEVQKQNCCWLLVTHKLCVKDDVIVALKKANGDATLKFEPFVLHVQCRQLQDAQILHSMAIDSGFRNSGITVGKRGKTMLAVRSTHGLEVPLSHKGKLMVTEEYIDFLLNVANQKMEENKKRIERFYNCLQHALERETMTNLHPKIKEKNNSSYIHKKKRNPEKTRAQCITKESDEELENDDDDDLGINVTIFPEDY

Target | log2 fold change
TBL3 (UniProt Q12788) | 0.024
TRMT10A (UniProt Q8TBZ6) | -0.046
TLK1 isoform 2 (UniProt Q9UKI8) | 0.005
TRAPPC9 isoform 2 (UniProt Q96Q05) | 0.001
TUBB1 (UniProt Q9H4B7) | -0.005
TYW3 (UniProt Q6IPR3) | 0.082
TNIK isoform 4 (UniProt Q9UKE5) | 0.015
TCF12 isoform 3 (UniProt Q99081) | 0.062
TUBB6 (UniProt Q9BUF5) | -0.005
TFCP2 (UniProt Q12800) | 0.044
TFAP4 (UniProt Q01664) | 0.018
TRIM11 (UniProt Q96F44) | 0.028
TROAP (UniProt Q12815) | -0.008
UBR4 (UniProt Q5T4S7) | -0.012
TEX30 (UniProt Q5JUR7) | -0.074
TRAPPC12 (UniProt Q8WVT3) | 0.005
TTLL12 (UniProt V9GY16) | 0.022
TESC (UniProt Q96BS2) | 0.034
TMEM87A (UniProt Q8NBN3) | 0.066
TBK1 (UniProt Q9UHD2) | -0.012

Target | log2 fold change
TRIM25 (UniProt Q14258) | 0.047
UBL5 (UniProt Q9BZL1) | 0.063
TSPAN13 (UniProt O95857) | 0.076
TTK (UniProt P33981) | -0.016
TIAL1 isoform 2 (UniProt Q01085) | 0.068
TGFBRAP1 (UniProt Q8WUH2) | -0.035
UBE2L6 (UniProt O14933) | -0.01
TUBB4A (UniProt M0QYM7) | -0.207
TRIM44 (UniProt Q96DX7) | 0.096
THAP9 (UniProt Q9H5L6) | 0.024
TXNRD2 (UniProt Q9NNW7) | 0.023
TMOD1 (UniProt P28289) | -0.003
TBCE (UniProt Q15813) | 0.008
TOR3A (UniProt Q9H497) | -0.009
TPD52L2 isoform 7 (UniProt O43399) | 0.046
TJP1 (UniProt G3V1L9) | -0.025
TFPI (UniProt P10646) | 0.053
TMEM164 (UniProt Q5U3C3) | -0.13
TUBA3C (UniProt P0DPH7) | 0.012
